Drawing on PubChem BioAssay, this text covers growth inhibition, inhibition and outcome for 20 compounds.

A short description of experiment [1]: antimalarial activity against Dd2 strain (AID 2302;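 active means growth inhibition above 50% at the single 2 µM test dose, taken to imply half-maximal potency below 2 µM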;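 further: 0% = DMSO untreated growth and 100% = chloroquine plus artemisinin killed control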). As to conditions: P. falciparum Dd2 in RBCs, LDH growth readout, 72 h; at 2 µM; hits give high values.
Experiment [2] can be described thus: human hepatoma cell viability loss – ATP luminescence, cytotoxicity control for P. falciparum antimalarial project, primary screen (AID 2303;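 active means inhibition above 50%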;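 further: 0% = DMSO wells and 100% = digitonin-killed cells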). As to conditions: HepG2 viability, 24-48 h, at 10 µM, hits give high values.
In experiment [3] the target is L-lactate dehydrogenase (Plasmodium falciparum (isolate CDC / Honduras)) (UniProt Q27743). Nature of the experiment: PfLDH activity inhibition – cell lysate, 3D7 strain, counter-screen for P. falciparum growth inhibition project (AID 2304).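 Further: 0% = vehicle and 100% = reference inhibitor.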 The settings on record: P. falciparum 3D7 crude extract, LDH APAD/NBT absorbance; at 2 µM; hits give high values. (In general: A counterscreen serves to expose hits that act by an unwanted route or on another target.)

A short description of experiment [4]: inhibition of 3D7 malaria parasite growth – strain 3D7 (AID 2306).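 Further: 0% = DMSO wells and 100% = chloroquine plus artemisinin control wells.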 The settings on record: P. falciparum 3D7 erythrocytic growth, LDH absorbance, 72 h; at 2 µM; hits give high values.
Experiment [5] concerns the target Calcium-dependent protein kinase 1 (Plasmodium falciparum (isolate 3D7)) (UniProt P62344). Nature of the experiment: PfCDPK1 kinase inhibitors, biochemical, TCAMS library (AID 1159585; cut-off not given, nearly all actives have IC50 up to about 0.98 µM;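 further: inhibitors leave more ATP so luminescence rises with inhibition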). As to conditions: recombinant PfCDPK1, Kinase-Glo ATP depletion luminescence. (In Kinase-Glo more light means more ATP remaining.)
Experiment [6] has as its target Plasmodium falciparum protein kinase 6 (PK6, PF3D7_1337100) (UniProt Q8IDW1). Nature of the experiment: PfPK6 kinase inhibitors, biochemical, TCAMS library (AID 1159586). As to conditions: recombinant PfPK6, Kinase-Glo ATP depletion luminescence.
Experiment [7] addresses Protein kinase 7 (PK7), Plasmodium falciparum 3D7 (PF3D7_0213400) (UniProt Q7YTF7). Nature of the experiment: inhibition of Plasmodium PK7 catalytic activity – biochemical, TCAMS antimalarial set, Kinase-Glo luminescence (AID 1159587). As to conditions: recombinant PfPK7, Kinase-Glo ATP depletion luminescence.
Experiment [8] concerns the target Calcium-dependent protein kinase 4 (Plasmodium falciparum (isolate 3D7)) (UniProt Q8IBS5). Nature of the experiment: PfCDPK4 kinase inhibitors, biochemical, TCAMS library (AID 1159588; cut-off not given, nearly all actives have IC50 up to about 0.91 µM). As to conditions: recombinant PfCDPK4, Kinase-Glo ATP depletion luminescence.

A number with no mark means an inactive call. For some of these results: Potency and affinity values are given separately. Activity calls are given as the source filed them. Unless noted, how the calls were made is not given here.

Chain of L-lactate dehydrogenase (Plasmodium falciparum (isolate CDC / Honduras)) (Q27743 whole entry, looked up): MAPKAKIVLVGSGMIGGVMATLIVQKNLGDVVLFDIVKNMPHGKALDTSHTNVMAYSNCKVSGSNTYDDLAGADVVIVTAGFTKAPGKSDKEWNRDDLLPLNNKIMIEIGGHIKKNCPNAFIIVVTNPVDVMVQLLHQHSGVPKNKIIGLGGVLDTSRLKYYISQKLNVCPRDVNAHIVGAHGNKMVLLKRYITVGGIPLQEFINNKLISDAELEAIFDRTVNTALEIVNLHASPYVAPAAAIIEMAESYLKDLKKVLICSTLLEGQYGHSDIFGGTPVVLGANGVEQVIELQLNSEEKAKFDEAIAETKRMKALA
Chain of Calcium-dependent protein kinase 4 (Plasmodium falciparum (isolate 3D7)) (Q8IBS5 whole entry, looked up): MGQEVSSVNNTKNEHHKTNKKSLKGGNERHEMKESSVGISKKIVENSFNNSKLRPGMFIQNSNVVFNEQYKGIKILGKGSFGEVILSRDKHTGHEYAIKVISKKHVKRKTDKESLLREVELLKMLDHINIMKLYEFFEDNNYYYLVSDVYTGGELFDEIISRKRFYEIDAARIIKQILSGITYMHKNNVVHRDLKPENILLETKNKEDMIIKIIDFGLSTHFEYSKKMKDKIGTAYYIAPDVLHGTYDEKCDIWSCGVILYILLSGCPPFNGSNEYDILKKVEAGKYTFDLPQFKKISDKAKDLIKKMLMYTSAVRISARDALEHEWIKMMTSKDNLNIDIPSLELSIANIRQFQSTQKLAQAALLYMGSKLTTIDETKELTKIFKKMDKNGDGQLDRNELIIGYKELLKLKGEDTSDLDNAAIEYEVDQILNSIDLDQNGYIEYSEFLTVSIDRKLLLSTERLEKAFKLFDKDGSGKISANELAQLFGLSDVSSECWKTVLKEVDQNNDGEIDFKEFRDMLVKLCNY
Chain of Calcium-dependent protein kinase 1 (Plasmodium falciparum (isolate 3D7)) (P62344 whole entry, looked up): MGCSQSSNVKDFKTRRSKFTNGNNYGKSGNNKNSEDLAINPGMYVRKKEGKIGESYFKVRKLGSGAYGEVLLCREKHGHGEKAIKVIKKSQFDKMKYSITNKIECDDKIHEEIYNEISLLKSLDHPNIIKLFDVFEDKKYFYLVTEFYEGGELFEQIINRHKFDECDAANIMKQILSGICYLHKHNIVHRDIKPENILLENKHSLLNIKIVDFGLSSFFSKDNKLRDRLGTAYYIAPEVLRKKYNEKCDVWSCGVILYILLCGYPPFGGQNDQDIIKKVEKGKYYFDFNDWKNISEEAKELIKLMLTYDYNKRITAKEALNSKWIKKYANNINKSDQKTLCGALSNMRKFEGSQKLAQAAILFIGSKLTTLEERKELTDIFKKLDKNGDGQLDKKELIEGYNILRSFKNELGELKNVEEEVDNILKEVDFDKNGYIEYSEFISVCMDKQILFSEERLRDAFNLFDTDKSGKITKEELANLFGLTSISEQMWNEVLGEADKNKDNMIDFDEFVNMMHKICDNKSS
Chain of Protein kinase 7 (PK7), Plasmodium falciparum 3D7 (PF3D7_0213400) (Q7YTF7 1-343): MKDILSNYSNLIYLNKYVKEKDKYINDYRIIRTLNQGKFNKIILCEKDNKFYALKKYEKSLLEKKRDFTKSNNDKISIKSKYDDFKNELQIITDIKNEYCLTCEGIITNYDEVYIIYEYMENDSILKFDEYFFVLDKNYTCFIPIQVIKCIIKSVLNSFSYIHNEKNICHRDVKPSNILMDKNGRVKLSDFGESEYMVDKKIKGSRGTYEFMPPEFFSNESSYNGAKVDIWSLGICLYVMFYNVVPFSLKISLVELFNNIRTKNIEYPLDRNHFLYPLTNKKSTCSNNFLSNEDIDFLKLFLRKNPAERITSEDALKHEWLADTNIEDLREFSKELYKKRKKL
Chain of Plasmodium falciparum protein kinase 6 (PK6, PF3D7_1337100) (Q8IDW1 1-305): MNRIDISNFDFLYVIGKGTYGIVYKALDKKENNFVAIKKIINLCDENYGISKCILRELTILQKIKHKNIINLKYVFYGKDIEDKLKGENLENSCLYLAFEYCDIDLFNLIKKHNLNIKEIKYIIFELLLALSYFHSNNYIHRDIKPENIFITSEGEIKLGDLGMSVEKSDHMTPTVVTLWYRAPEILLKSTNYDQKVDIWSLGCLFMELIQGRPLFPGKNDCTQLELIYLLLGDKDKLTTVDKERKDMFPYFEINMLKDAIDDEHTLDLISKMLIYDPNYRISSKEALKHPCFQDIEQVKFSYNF

Usually inhibition stands for the relative decrease from the control value, in per cent. On to `CCNCc1cccc(-c2ccc3ccnc(N)c3c2)c1`, for which the growth inhibition was 98% (active) in experiment [1] and 100% (active) in experiment [4]. The inhibition in experiment [2] was 17%; in experiment [3], 0%. Further, the outcome in experiment [5], in experiment [6], in experiment [7] and in experiment [8] was inactive.

Consider `CN1CCCc2ccc(NC(=O)c3cnc(-c4ccccc4)cn3)cc21`, for which the growth inhibition was 82% (active) in experiment [1] and 87% (active) in experiment [4]. The inhibition is 24% in experiment [2] and 2% in experiment [3]. Moreover, the result in experiment [5], in experiment [6], in experiment [7] and in experiment [8] was inactive.

Take `O=C(Nc1cc(C(F)(F)F)ccc1N1CCOCC1)C(Cl)(Cl)Cl`: the growth inhibition in experiment [1] and in experiment [4] was 100% (active) each time. The inhibition was -5% in experiment [2] and 5% in experiment [3]. Besides, the result in experiment [5], in experiment [6], in experiment [7] and in experiment [8] was inactive.

`COc1cc2nc(NCC3CCCCC3)nc(NCc3ccccc3)c2cc1OC`: the growth inhibition in experiment [1] and in experiment [4] was 101% (active) each time. The inhibition in experiment [2] was 18%; in experiment [3], 7%. The outcome in experiment [5], in experiment [6], in experiment [7] and in experiment [8] was inactive.

As for `Nc1nccc2ccc(-c3cccc(O)c3)cc12`, the growth inhibition in experiment [1] is 71% (active); in experiment [4], 95% (active). For the same compound, the inhibition was 43% in experiment [2] and 7% in experiment [3]. Further, the result in experiment [5], in experiment [6], in experiment [7] and in experiment [8] was inactive.

`Cc1cccc2[nH]c(-c3cccc(-c4ccc(NC(=O)Nc5ccsc5)cc4)c3)nc12`: the figures for the growth inhibition in experiment [1] and in experiment [4] were 99% (active) and 100% (active), respectively. Also, the inhibition was 27% in experiment [2] and 0% in experiment [3]. Also, the result in experiment [5], in experiment [6], in experiment [7] and in experiment [8] was inactive.

As to `Ic1cc(Nc2ncnc3ccsc23)ccc1OCc1ccccc1`, the growth inhibition in experiment [1] was 81% (active); in experiment [4], 101% (active). For the same compound, the inhibition in experiment [2] was 22%; in experiment [3] it was 4%. In addition, the outcome in experiment [5], in experiment [6], in experiment [7] and in experiment [8] was inactive.

As to `COc1ccc2nccc([C@@H](O)CN3CCC(NC(=O)/C=C/c4ccnc5ccccc45)CC3)c2c1`, the growth inhibition in experiment [1] is 12%; in experiment [4], 91% (active). For the same compound, the inhibition was 19% in experiment [2] and -1% in experiment [3]. Moreover, the result in experiment [5], in experiment [6], in experiment [7] and in experiment [8] was inactive.

For the compound `CC(C)(C)c1ccc(CNC(=O)COc2ccc(-c3nnc(-c4cccc([N+](=O)[O-])c4)o3)cc2[N+](=O)[O-])cc1`, the growth inhibition in experiment [1] was 25%; in experiment [4], 93% (active). The inhibition was 10% in experiment [2] and -7% in experiment [3]. Further, the outcome in experiment [5], in experiment [6], in experiment [7] and in experiment [8] was inactive.

In the case of `O=C(Nc1ccc(Cl)cc1)N(CC1C[C@H]2CC[C@@H](C1)N2Cc1ccc(C(F)(F)F)cc1)c1ccc(N2CCOCC2)c(F)c1` (stereo not given in full), the growth inhibition in experiment [1] was 36%; in experiment [4] it was 85% (active). The inhibition is 31% in experiment [2] and 0% in experiment [3]. The result in experiment [5], in experiment [6], in experiment [7] and in experiment [8] was inactive.

For the compound `N=C(N)c1ccc(NN=Cc2ccc(Oc3ccc(C(=N)N)cc3)cc2)cc1`, the growth inhibition in experiment [1] is 100% (active); in experiment [4], 99% (active). Also, the figures for the inhibition in experiment [2] and in experiment [3] were 18% and 0%, respectively. Moreover, the outcome in experiment [5], in experiment [6], in experiment [7] and in experiment [8] was inactive.

On to `Cc1cc2[nH]c(-c3ccc(C(=O)NCCCN4CCN(c5cccc(Cl)c5)CC4)cc3F)nc2cc1Cl`, for which the growth inhibition was 79% (active) in experiment [1] and 99% (active) in experiment [4]. Also, the inhibition was -2% in experiment [2] and 5% in experiment [3]. Besides, the outcome in experiment [5], in experiment [6], in experiment [7] and in experiment [8] was inactive.

Turning to `O=c1[nH]c(NCCCCCN2CCC(c3c[nH]c4ccccc34)CC2)ncc1Cc1ccc(Cl)c(Cl)c1`, the values for the growth inhibition in experiment [1] and in experiment [4] were 8% and 94% (active), respectively. Further, the inhibition is 21% in experiment [2] and -4% in experiment [3]. For the same compound, the result in experiment [5], in experiment [6], in experiment [7] and in experiment [8] was inactive.

On to `CCCCc1cc(NCC)nc(Nc2cccc(OC)c2)n1`, for which the growth inhibition is 69% (active) in experiment [1] and 97% (active) in experiment [4]. Moreover, the inhibition in experiment [2] was 9%; in experiment [3], -4%. Besides, the result in experiment [5], in experiment [6], in experiment [7] and in experiment [8] was inactive.

For `CCN(CCCN1CCCCC1)c1cc(C)nc(Nc2ccc(C)c(F)c2)n1`, the values for the growth inhibition in experiment [1] and in experiment [4] were 92% (active) and 102% (active), respectively. The results for the inhibition in experiment [2] and in experiment [3] were 20% and -5%, respectively. The result in experiment [5], in experiment [6], in experiment [7] and in experiment [8] was inactive.

Regarding `CC(=O)Nc1ccc(OCCN(Cc2ccccc2C(F)(F)F)c2ccc(C#N)c(C(F)(F)F)c2)c(Cl)c1`, the growth inhibition in experiment [1] is 78% (active); in experiment [4], 98% (active). Further, the results for the inhibition in experiment [2] and in experiment [3] were -6% and -3%, respectively. Further, the outcome in experiment [5], in experiment [6], in experiment [7] and in experiment [8] was inactive.

Regarding `COc1ccc2c(NN=CC=Cc3ccccc3)ccnc2c1`, the growth inhibition in experiment [1] and in experiment [4] was 100% (active) in each case. Besides, the inhibition in experiment [2] was 9%; in experiment [3], 4%. Also, the result in experiment [5], in experiment [6], in experiment [7] and in experiment [8] was inactive.

`O=C(Nc1ccc(-c2nc3ccccc3[nH]2)cc1)c1cccc([N+](=O)[O-])c1`: the growth inhibition in experiment [1] was 56% (active); in experiment [4], 101% (active). Moreover, the results for the inhibition in experiment [2] and in experiment [3] were 45% and -3%, respectively. The outcome in experiment [5], in experiment [6], in experiment [7] and in experiment [8] was inactive.

With `COc1ccc(CNCc2ccc(F)cc2)cc1-c1ccc(S(=O)(=O)NCCN2CCCC2)cc1`, the figures for the growth inhibition in experiment [1] and in experiment [4] were 25% and 91% (active), respectively. Moreover, the inhibition in experiment [2] is 38%; in experiment [3], 0%. For the same compound, the result in experiment [5], in experiment [6], in experiment [7] and in experiment [8] was inactive.

`CN(C(=O)Nc1ccc(C(F)(F)F)cc1)C1CCN(CCCCCNC(=O)/C=C/c2ccc(Cl)c(Cl)c2)CC1`: the growth inhibition in experiment [1] was 38%; in experiment [4] it was 101% (active). In addition, the inhibition is 57% (active) in experiment [2] and -3% in experiment [3]. The result in experiment [5], in experiment [6], in experiment [7] and in experiment [8] was inactive.
